# Laboratory results reported in article PMC11006913.
# Numbering of substitutions follows the chain as printed.
# How the values were obtained:
# Test in all cases: PBM; 200 nM protein, PBS
# Conditions in all cases: dsDNA, one strand shown
# SIX6 [1] = molecular target: T1, SIX6 (Homo sapiens, UniProt O95475 114-200, L167I)
# T1 sequence: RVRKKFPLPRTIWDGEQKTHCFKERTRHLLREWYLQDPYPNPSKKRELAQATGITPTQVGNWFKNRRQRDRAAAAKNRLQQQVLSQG
# SIX6 [2] = molecular target: T2, SIX6 (Homo sapiens, UniProt O95475 114-200, L143V)
# T2 sequence: T1 sequence with L30V, I54L
# SIX6 [3] = molecular target: T3, SIX6 (Homo sapiens, UniProt O95475 114-200, H141N)
# T3 sequence: T1 sequence with H28N, I54L
# SIX6 [4] = molecular target: T4, SIX6 (Homo sapiens, UniProt O95475 114-200, T165P)
# T4 sequence: T1 sequence with T52P, I54L
# SIX6 [5] = molecular target: T5, SIX6 (Homo sapiens, UniProt O95475 114-200, L167M)
# T5 sequence: T1 sequence with I54M
# SIX6 [6] = molecular target: T6, SIX6 (Homo sapiens, UniProt O95475 114-200, L143M)
# T6 sequence: T1 sequence with L30M, I54L
# SIX6 [7] = molecular target: T7, SIX6 (Homo sapiens, UniProt O95475 114-200, L143I)
# T7 sequence: T1 sequence with L30I, I54L
# SIX6 [8] = molecular target: T8, SIX6 (Homo sapiens, UniProt O95475 114-200, T165G)
# T8 sequence: T1 sequence with T52G, I54L
# SIX6 [9] = molecular target: T9, SIX6 (Homo sapiens, UniProt O95475 114-200, T139Q)
# T9 sequence: T1 sequence with T26Q, I54L
# SIX6 [10] = molecular target: T10, SIX6 (Homo sapiens, UniProt O95475 114-200, T165A)
# T10 sequence: T1 sequence with T52A, I54L
# SIX6 [11] = molecular target: T11, SIX6 (Homo sapiens, UniProt O95475 114-200, L167V)
# T11 sequence: T1 sequence with I54V
# SIX6 [12] = molecular target: T12, SIX6 (Homo sapiens, UniProt O95475 114-200)
# T12 sequence: T1 sequence with I54L
# SIX6 [13] = molecular target: T13, SIX6 (Homo sapiens, UniProt O95475 114-200, T165I)
# T13 sequence: T1 sequence with T52I, I54L
sequence,measurement,setting,value
CGATATCC,binding signal,SIX6 [1],"11.1 upbm affinity estimate (log intensity, higher = more binding, comparable within an allelic series)"
same,binding signal,SIX6 [2],"10.2 upbm affinity estimate (log intensity, higher = more binding, comparable within an allelic series)"
same,binding signal,SIX6 [3],"11.1 upbm affinity estimate (log intensity, higher = more binding, comparable within an allelic series)"
same,binding signal,SIX6 [4],"9.62 upbm affinity estimate (log intensity, higher = more binding, comparable within an allelic series)"
same,binding signal,SIX6 [5],"10.6 upbm affinity estimate (log intensity, higher = more binding, comparable within an allelic series)"
same,binding signal,SIX6 [6],"10.9 upbm affinity estimate (log intensity, higher = more binding, comparable within an allelic series)"
same,binding signal,SIX6 [7],"10.3 upbm affinity estimate (log intensity, higher = more binding, comparable within an allelic series)"
same,binding signal,SIX6 [8],"11.1 upbm affinity estimate (log intensity, higher = more binding, comparable within an allelic series)"
same,binding signal,SIX6 [9],"11.2 upbm affinity estimate (log intensity, higher = more binding, comparable within an allelic series)"
same,binding signal,SIX6 [10],"11 upbm affinity estimate (log intensity, higher = more binding, comparable within an allelic series)"
same,binding signal,SIX6 [11],"10.9 upbm affinity estimate (log intensity, higher = more binding, comparable within an allelic series)"
same,binding signal,SIX6 [12],"11 upbm affinity estimate (log intensity, higher = more binding, comparable within an allelic series)"
same,binding signal,SIX6 [13],"10.9 upbm affinity estimate (log intensity, higher = more binding, comparable within an allelic series)"
AGATCCTC,binding signal,SIX6 [1],"10.5 upbm affinity estimate (log intensity, higher = more binding, comparable within an allelic series)"
same,binding signal,SIX6 [2],"9.98 upbm affinity estimate (log intensity, higher = more binding, comparable within an allelic series)"
same,binding signal,SIX6 [3],"10.3 upbm affinity estimate (log intensity, higher = more binding, comparable within an allelic series)"
same,binding signal,SIX6 [4],"9.64 upbm affinity estimate (log intensity, higher = more binding, comparable within an allelic series)"
same,binding signal,SIX6 [6],"10.5 upbm affinity estimate (log intensity, higher = more binding, comparable within an allelic series)"
same,binding signal,SIX6 [7],"9.91 upbm affinity estimate (log intensity, higher = more binding, comparable within an allelic series)"
same,binding signal,SIX6 [9],"10.6 upbm affinity estimate (log intensity, higher = more binding, comparable within an allelic series)"
same,binding signal,SIX6 [10],"10.4 upbm affinity estimate (log intensity, higher = more binding, comparable within an allelic series)"
same,binding signal,SIX6 [11],"10.2 upbm affinity estimate (log intensity, higher = more binding, comparable within an allelic series)"
same,binding signal,SIX6 [12],"10.4 upbm affinity estimate (log intensity, higher = more binding, comparable within an allelic series)"
AGATATCA,binding signal,SIX6 [1],"11.4 upbm affinity estimate (log intensity, higher = more binding, comparable within an allelic series)"
same,binding signal,SIX6 [2],"10.5 upbm affinity estimate (log intensity, higher = more binding, comparable within an allelic series)"
same,binding signal,SIX6 [3],"11.4 upbm affinity estimate (log intensity, higher = more binding, comparable within an allelic series)"
same,binding signal,SIX6 [4],"10.1 upbm affinity estimate (log intensity, higher = more binding, comparable within an allelic series)"
same,binding signal,SIX6 [5],"10.8 upbm affinity estimate (log intensity, higher = more binding, comparable within an allelic series)"
same,binding signal,SIX6 [6],"11 upbm affinity estimate (log intensity, higher = more binding, comparable within an allelic series)"
same,binding signal,SIX6 [7],"10.4 upbm affinity estimate (log intensity, higher = more binding, comparable within an allelic series)"
same,binding signal,SIX6 [8],"11.2 upbm affinity estimate (log intensity, higher = more binding, comparable within an allelic series)"
same,binding signal,SIX6 [9],"11.1 upbm affinity estimate (log intensity, higher = more binding, comparable within an allelic series)"
same,binding signal,SIX6 [10],"11.2 upbm affinity estimate (log intensity, higher = more binding, comparable within an allelic series)"
same,binding signal,SIX6 [11],"11.2 upbm affinity estimate (log intensity, higher = more binding, comparable within an allelic series)"
same,binding signal,SIX6 [12],"11 upbm affinity estimate (log intensity, higher = more binding, comparable within an allelic series)"
same,binding signal,SIX6 [13],"11.1 upbm affinity estimate (log intensity, higher = more binding, comparable within an allelic series)"
GGTGATAC,binding signal,SIX6 [1],"11.3 upbm affinity estimate (log intensity, higher = more binding, comparable within an allelic series)"
same,binding signal,SIX6 [2],"10.3 upbm affinity estimate (log intensity, higher = more binding, comparable within an allelic series)"
same,binding signal,SIX6 [3],"11.3 upbm affinity estimate (log intensity, higher = more binding, comparable within an allelic series)"
same,binding signal,SIX6 [4],"9.52 upbm affinity estimate (log intensity, higher = more binding, comparable within an allelic series)"
same,binding signal,SIX6 [5],"10.6 upbm affinity estimate (log intensity, higher = more binding, comparable within an allelic series)"
same,binding signal,SIX6 [6],"11 upbm affinity estimate (log intensity, higher = more binding, comparable within an allelic series)"
same,binding signal,SIX6 [7],"10.4 upbm affinity estimate (log intensity, higher = more binding, comparable within an allelic series)"
same,binding signal,SIX6 [8],"11.3 upbm affinity estimate (log intensity, higher = more binding, comparable within an allelic series)"
same,binding signal,SIX6 [9],"11.4 upbm affinity estimate (log intensity, higher = more binding, comparable within an allelic series)"
same,binding signal,SIX6 [10],"11.3 upbm affinity estimate (log intensity, higher = more binding, comparable within an allelic series)"
same,binding signal,SIX6 [11],"11 upbm affinity estimate (log intensity, higher = more binding, comparable within an allelic series)"
same,binding signal,SIX6 [12],"11 upbm affinity estimate (log intensity, higher = more binding, comparable within an allelic series)"
same,binding signal,SIX6 [13],"11 upbm affinity estimate (log intensity, higher = more binding, comparable within an allelic series)"
GAGTATCA,binding signal,SIX6 [1],"11.2 upbm affinity estimate (log intensity, higher = more binding, comparable within an allelic series)"
same,binding signal,SIX6 [2],"10.2 upbm affinity estimate (log intensity, higher = more binding, comparable within an allelic series)"
same,binding signal,SIX6 [3],"11.3 upbm affinity estimate (log intensity, higher = more binding, comparable within an allelic series)"
same,binding signal,SIX6 [4],"9.54 upbm affinity estimate (log intensity, higher = more binding, comparable within an allelic series)"
same,binding signal,SIX6 [5],"10.6 upbm affinity estimate (log intensity, higher = more binding, comparable within an allelic series)"
same,binding signal,SIX6 [6],"10.9 upbm affinity estimate (log intensity, higher = more binding, comparable within an allelic series)"
same,binding signal,SIX6 [7],"10.3 upbm affinity estimate (log intensity, higher = more binding, comparable within an allelic series)"
same,binding signal,SIX6 [8],"11.3 upbm affinity estimate (log intensity, higher = more binding, comparable within an allelic series)"
same,binding signal,SIX6 [9],"11.2 upbm affinity estimate (log intensity, higher = more binding, comparable within an allelic series)"
same,binding signal,SIX6 [10],"11.2 upbm affinity estimate (log intensity, higher = more binding, comparable within an allelic series)"
same,binding signal,SIX6 [11],"11 upbm affinity estimate (log intensity, higher = more binding, comparable within an allelic series)"
same,binding signal,SIX6 [12],"10.9 upbm affinity estimate (log intensity, higher = more binding, comparable within an allelic series)"
same,binding signal,SIX6 [13],"11.1 upbm affinity estimate (log intensity, higher = more binding, comparable within an allelic series)"
AGGCCCCG,binding signal,SIX6 [1],"8.89 upbm affinity estimate (log intensity, higher = more binding, comparable within an allelic series)"
same,binding signal,SIX6 [2],"8.82 upbm affinity estimate (log intensity, higher = more binding, comparable within an allelic series)"
same,binding signal,SIX6 [3],"8.69 upbm affinity estimate (log intensity, higher = more binding, comparable within an allelic series)"
same,binding signal,SIX6 [4],"8.87 upbm affinity estimate (log intensity, higher = more binding, comparable within an allelic series)"
same,binding signal,SIX6 [5],"8.92 upbm affinity estimate (log intensity, higher = more binding, comparable within an allelic series)"
same,binding signal,SIX6 [6],"8.79 upbm affinity estimate (log intensity, higher = more binding, comparable within an allelic series)"
same,binding signal,SIX6 [7],"8.8 upbm affinity estimate (log intensity, higher = more binding, comparable within an allelic series)"
same,binding signal,SIX6 [8],"8.83 upbm affinity estimate (log intensity, higher = more binding, comparable within an allelic series)"
same,binding signal,SIX6 [9],"8.79 upbm affinity estimate (log intensity, higher = more binding, comparable within an allelic series)"
same,binding signal,SIX6 [10],"8.77 upbm affinity estimate (log intensity, higher = more binding, comparable within an allelic series)"
same,binding signal,SIX6 [11],"8.67 upbm affinity estimate (log intensity, higher = more binding, comparable within an allelic series)"
same,binding signal,SIX6 [12],"8.75 upbm affinity estimate (log intensity, higher = more binding, comparable within an allelic series)"
same,binding signal,SIX6 [13],"8.82 upbm affinity estimate (log intensity, higher = more binding, comparable within an allelic series)"
GATACCGA,binding signal,SIX6 [1],"10.5 upbm affinity estimate (log intensity, higher = more binding, comparable within an allelic series)"
same,binding signal,SIX6 [2],"9.92 upbm affinity estimate (log intensity, higher = more binding, comparable within an allelic series)"
same,binding signal,SIX6 [3],"10.4 upbm affinity estimate (log intensity, higher = more binding, comparable within an allelic series)"
same,binding signal,SIX6 [4],"9.38 upbm affinity estimate (log intensity, higher = more binding, comparable within an allelic series)"
same,binding signal,SIX6 [5],"10.1 upbm affinity estimate (log intensity, higher = more binding, comparable within an allelic series)"
same,binding signal,SIX6 [7],"9.98 upbm affinity estimate (log intensity, higher = more binding, comparable within an allelic series)"
same,binding signal,SIX6 [8],"10.6 upbm affinity estimate (log intensity, higher = more binding, comparable within an allelic series)"
same,binding signal,SIX6 [9],"10.6 upbm affinity estimate (log intensity, higher = more binding, comparable within an allelic series)"
same,binding signal,SIX6 [10],"10.5 upbm affinity estimate (log intensity, higher = more binding, comparable within an allelic series)"
same,binding signal,SIX6 [12],"10.5 upbm affinity estimate (log intensity, higher = more binding, comparable within an allelic series)"
